The panel holds about 83,000 compounds, 20% with a hit somewhere; the sample as a whole holds those more often.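 Testing used 96-well plates and a 48-hour single-concentration exposure. Example: -40 means 40% of the starting cells died.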 Calls of active or inactive are those of the source. How the source made its calls: active means growth percent below 10; inactive means the rest.
Assays:
Assay in all cases: NCI-60 one-dose screen, 48 h (100 = growth as untreated, 0 = no growth, -100 = all killed)
Conditions in all cases: 10 µM unless noted
HCT-15 colon = system: HCT-15 colon
HT29 colon = system: HT29 colon
SNB-75 CNS = system: SNB-75 CNS
SNB-19 CNS = system: SNB-19 CNS
U251 CNS = system: U251 CNS
PC-3 prostate = system: PC-3 prostate
SK-MEL-5 melanoma = system: SK-MEL-5 melanoma
UACC-62 melanoma = system: UACC-62 melanoma
LOX IMVI melanoma = system: LOX IMVI melanoma
SK-MEL-28 melanoma = system: SK-MEL-28 melanoma
EKVX NSCLC = system: EKVX NSCLC
SN12C renal = system: SN12C renal
UO-31 renal = system: UO-31 renal
TK-10 renal = system: TK-10 renal
ACHN renal = system: ACHN renal
A498 renal = system: A498 renal
CCRF-CEM leukemia = system: CCRF-CEM leukemia
MOLT-4 leukemia = system: MOLT-4 leukemia
CAKI-1 renal = system: CAKI-1 renal

Measured: growth

C=CCCCC(=O)CCC(=O)OCC1O[C@@H](O[C@@H]2C(O)[C@@H](OC(C)=O)C(C)O[C@H]2O[C@H](CC=C)CCCCC)C(O)[C@@H](OC(=O)/C(C)=C/C)[C@@H]1OC(=O)/C=C/c1ccccc1 (stereo partly specified)
active: HT29 colon 0.411% | SK-MEL-5 melanoma -71.5% | LOX IMVI melanoma -52.9% | SN12C renal 3.86%
inactive: HCT-15 colon 20.6% | SNB-75 CNS 30.1% | SNB-19 CNS 45.7% | U251 CNS 11% | PC-3 prostate 31.3% | UACC-62 melanoma 20.1% | SK-MEL-28 melanoma 33% | EKVX NSCLC 30.5% | UO-31 renal 24.5% | TK-10 renal 27% | ACHN renal 23.4% | A498 renal 52.5% | CCRF-CEM leukemia 29.2% | MOLT-4 leukemia 26.7%

NC1(C(=O)N[C@@H](CCO)c2ccc(Cl)cc2)CCN(c2ncnc3[nH]ccc23)CC1
active: SNB-75 CNS -46.8% | UACC-62 melanoma -15.6% | A498 renal -46.2%
inactive: HCT-15 colon 58.1% | HT29 colon 23.5% | SNB-19 CNS 43.5% | U251 CNS 34.6% | PC-3 prostate 49.8% | SK-MEL-5 melanoma 70.5% | LOX IMVI melanoma 40.3% | SK-MEL-28 melanoma 24.7% | EKVX NSCLC 61.9% | SN12C renal 55.6% | UO-31 renal 17.5% | TK-10 renal 13.7% | ACHN renal 53.4% | CAKI-1 renal 34.4% | CCRF-CEM leukemia 41.6% | MOLT-4 leukemia 11.4%

CC(=O)c1c(C)c2cnc(Nc3ccc(N4CCNCC4)cn3)nc2n(C2CCCC2)c1=O
inactive: HCT-15 colon 22.4% | SNB-75 CNS 54.9% | SNB-19 CNS 50.5% | U251 CNS 37.8% | PC-3 prostate 32.9% | SK-MEL-5 melanoma 41.1% | UACC-62 melanoma 49.9% | LOX IMVI melanoma 17.6% | SK-MEL-28 melanoma 56.4% | EKVX NSCLC 58.8% | SN12C renal 37.1% | UO-31 renal 20.2% | TK-10 renal 32.4% | ACHN renal 17.1% | CAKI-1 renal 26.3% | A498 renal 31.7% | CCRF-CEM leukemia 12.2% | MOLT-4 leukemia 11%
active: HT29 colon -22.8%

O=C(NC1CCNCC1)c1[nH]ncc1NC(=O)c1c(Cl)cccc1Cl
active: HT29 colon -26.7% | SNB-75 CNS -40.7% | U251 CNS 4.47% | PC-3 prostate 5.97% | SK-MEL-5 melanoma -12.8% | UACC-62 melanoma -41.9% | LOX IMVI melanoma 8.93% | SK-MEL-28 melanoma -14.5% | MOLT-4 leukemia 5.67%
inactive: HCT-15 colon 72.7% | SNB-19 CNS 12.5% | EKVX NSCLC 52.5% | SN12C renal 12.7% | UO-31 renal 70.6% | TK-10 renal 25.8% | ACHN renal 66.5% | CAKI-1 renal 45.4% | CCRF-CEM leukemia 11.2%

C#Cc1cccc(Nc2ncnc3cc(OC)c(OCCCCCCC(=O)NO)cc23)c1
inactive: PC-3 prostate 10.4% | EKVX NSCLC 25%
active: HCT-15 colon 7.16% | HT29 colon -13.4% | SNB-75 CNS 2.04% | SNB-19 CNS 7.79% | U251 CNS -58.1% | SK-MEL-5 melanoma -91.4% | UACC-62 melanoma -78.3% | LOX IMVI melanoma -89.3% | SK-MEL-28 melanoma -29.5% | SN12C renal 5.37% | UO-31 renal -16.8% | TK-10 renal -48% | ACHN renal -30.1% | CAKI-1 renal -68.6% | CCRF-CEM leukemia 3.23% | MOLT-4 leukemia -1.32%

COc1cc(NC2CCC(=O)N2c2ccc(Cl)cc2Cl)cc(OC)c1OC (stereo unspecified)
inactive: HCT-15 colon 108% | HT29 colon 107% | SNB-75 CNS 86.5% | SNB-19 CNS 101% | U251 CNS 97.7% | PC-3 prostate 95.9% | SK-MEL-5 melanoma 103% | UACC-62 melanoma 104% | LOX IMVI melanoma 96.6% | SK-MEL-28 melanoma 104% | EKVX NSCLC 100% | SN12C renal 109% | UO-31 renal 94.5% | TK-10 renal 104% | ACHN renal 110% | CAKI-1 renal 95.7% | CCRF-CEM leukemia 90.5% | MOLT-4 leukemia 96.2%

COC(=O)N[C@@H](C)CNc1nccc(-c2cn(C(C)C)nc2-c2cc(Cl)cc(NS(C)(=O)=O)c2F)n1
active: HT29 colon 7.99% | UACC-62 melanoma -11% | SK-MEL-28 melanoma -0.756%
inactive: HCT-15 colon 53.6% | SNB-75 CNS 51.8% | SNB-19 CNS 108% | U251 CNS 87.2% | PC-3 prostate 90.7% | SK-MEL-5 melanoma 51.4% | LOX IMVI melanoma 37.5% | EKVX NSCLC 63.1% | SN12C renal 66.9% | UO-31 renal 16.9% | TK-10 renal 52% | ACHN renal 28% | CAKI-1 renal 34.2% | A498 renal 31.9% | CCRF-CEM leukemia 89.8% | MOLT-4 leukemia 67.4%

CN1CCC(COc2cnc(-c3cccc(Cn4nc(-c5cccc(C#N)c5)ccc4=O)c3)nc2)CC1
inactive: HCT-15 colon 12.4% | SNB-75 CNS 72.9% | SNB-19 CNS 78.2% | U251 CNS 16.4% | PC-3 prostate 67.8% | SK-MEL-5 melanoma 43.2% | UACC-62 melanoma 95.1% | LOX IMVI melanoma 34.2% | EKVX NSCLC 58.6% | SN12C renal 82.2% | UO-31 renal 77.8% | TK-10 renal 102% | ACHN renal 74.4% | CAKI-1 renal 79% | A498 renal 95.1% | CCRF-CEM leukemia 34.7% | MOLT-4 leukemia 55.2%
active: HT29 colon -38.5% | SK-MEL-28 melanoma -13.2%

COc1cc(N2CCC(N3CCN(C)CC3)CC2)ccc1Nc1ncnc(Nc2ccccc2S(=O)(=O)C(C)C)n1
inactive: HCT-15 colon 103% | HT29 colon 84.1% | SNB-75 CNS 101% | SNB-19 CNS 98.6% | U251 CNS 101% | PC-3 prostate 93.7% | SK-MEL-5 melanoma 110% | UACC-62 melanoma 102% | LOX IMVI melanoma 103% | SK-MEL-28 melanoma 105% | EKVX NSCLC 105% | SN12C renal 107% | UO-31 renal 98.7% | TK-10 renal 108% | ACHN renal 98.5% | CAKI-1 renal 104% | A498 renal 114% | CCRF-CEM leukemia 92.9% | MOLT-4 leukemia 89.9%

CCOc1ccc(N=C(C)Nc2ccc(OCC)cc2)cc1
inactive: HCT-15 colon 92.1% | HT29 colon 109% | SNB-75 CNS 80.5% | SNB-19 CNS 99.2% | U251 CNS 108% | PC-3 prostate 93.2% | SK-MEL-5 melanoma 109% | UACC-62 melanoma 104% | LOX IMVI melanoma 102% | SK-MEL-28 melanoma 113% | EKVX NSCLC 109% | SN12C renal 102% | UO-31 renal 82.3% | TK-10 renal 108% | ACHN renal 99.5% | CAKI-1 renal 122% | A498 renal 100% | CCRF-CEM leukemia 88% | MOLT-4 leukemia 93.8%

CN(c1ncccc1CNc1nc(Nc2ccc3c(c2)CC(=O)N3)ncc1C(F)(F)F)S(C)(=O)=O
active: HCT-15 colon 2.3% | HT29 colon -28.4% | SNB-75 CNS -43.3% | SNB-19 CNS 7.98% | U251 CNS -0.121% | PC-3 prostate 7.2% | SK-MEL-5 melanoma -38.3% | UACC-62 melanoma -64.6% | LOX IMVI melanoma 2.21% | SK-MEL-28 melanoma -16.1% | EKVX NSCLC 8.69% | SN12C renal 9.55% | UO-31 renal -4.35% | TK-10 renal 0.859% | ACHN renal -0.448% | CCRF-CEM leukemia 3.5% | MOLT-4 leukemia 0.451%
inactive: CAKI-1 renal 12.1%

Cc1cc(C(=O)Nc2cc(Oc3ccc4nc(NC(=O)C5CC5)cn4n3)ccc2C)n(C)n1
active: HT29 colon 4.61% | SNB-75 CNS 7.99% | UACC-62 melanoma -16.9% | LOX IMVI melanoma -20.1% | SK-MEL-28 melanoma 0.461% | A498 renal -39.2%
inactive: HCT-15 colon 44.1% | SNB-19 CNS 33.5% | U251 CNS 13.3% | PC-3 prostate 49.8% | SK-MEL-5 melanoma 23.6% | EKVX NSCLC 58.8% | SN12C renal 37.8% | UO-31 renal 14.4% | TK-10 renal 27.4% | ACHN renal 37.3% | CAKI-1 renal 23.8% | CCRF-CEM leukemia 29.9% | MOLT-4 leukemia 32.6%

COc1ccc(Nc2ncccc2NC(=O)c2cn(Cc3cccc(Oc4ccccc4)c3)nn2)cc1
inactive: HCT-15 colon 78.3% | HT29 colon 101% | SNB-75 CNS 83.8% | SNB-19 CNS 95.3% | U251 CNS 89.8% | PC-3 prostate 69.8% | SK-MEL-5 melanoma 76.2% | UACC-62 melanoma 67% | LOX IMVI melanoma 86.6% | SK-MEL-28 melanoma 102% | EKVX NSCLC 86.6% | SN12C renal 92.3% | UO-31 renal 63.7% | TK-10 renal 99.6% | ACHN renal 99.5% | CAKI-1 renal 87.3% | A498 renal 81.5% | CCRF-CEM leukemia 91.4% | MOLT-4 leukemia 65.3%

Cc1cc(O)c2c(c1)C1OC(=O)CCCCCN1C1=C2C(=O)c2cccc(OC3CC(O)C(O)C(C)O3)c2C1=O (stereo unspecified)
inactive: HCT-15 colon 46.1% | HT29 colon 93.7% | SNB-75 CNS 117% | SNB-19 CNS 97.1% | U251 CNS 63.1% | PC-3 prostate 87.2% | SK-MEL-5 melanoma 86.9% | UACC-62 melanoma 89.5% | LOX IMVI melanoma 34.3% | SK-MEL-28 melanoma 75.8% | EKVX NSCLC 97% | SN12C renal 66.3% | UO-31 renal 99.9% | TK-10 renal 142% | ACHN renal 69.1% | CAKI-1 renal 96.9% | CCRF-CEM leukemia 57.8% | MOLT-4 leukemia 63.3%

O=S1(=O)OC(c2cc(Cl)c(O)c(Br)c2)(c2cc(Cl)c(O)c(Br)c2)c2ccccc21
inactive: HCT-15 colon 105% | HT29 colon 102% | SNB-75 CNS 83.4% | SNB-19 CNS 102% | U251 CNS 101% | PC-3 prostate 84.3% | SK-MEL-5 melanoma 107% | UACC-62 melanoma 97.1% | LOX IMVI melanoma 96.5% | SK-MEL-28 melanoma 118% | EKVX NSCLC 110% | SN12C renal 90.6% | UO-31 renal 76.5% | TK-10 renal 93% | ACHN renal 103% | CAKI-1 renal 107% | CCRF-CEM leukemia 93.6% | MOLT-4 leukemia 92.4%

CCOc1cccc(/C=N/NC(=O)c2ccccc2Nc2ccnc(C(F)(F)F)c2)c1O
active: SK-MEL-5 melanoma -67% | UACC-62 melanoma 3.69% | LOX IMVI melanoma 7.4% | UO-31 renal -15.1% | ACHN renal 5.76% | A498 renal -10.8% | CCRF-CEM leukemia -37.3% | MOLT-4 leukemia -10.9%
inactive: HCT-15 colon 34.2% | HT29 colon 47.9% | SNB-75 CNS 14.1% | SNB-19 CNS 21.1% | U251 CNS 15.2% | PC-3 prostate 54.2% | SK-MEL-28 melanoma 21.1% | EKVX NSCLC 10.6% | SN12C renal 27.2% | TK-10 renal 23.5%
